Source: PubChem BioAssay (The Scripps Research Institute Molecular Screening Center)
GPR151 activ: activators of human GPR151; Q8TDV0; PathHunter beta-arrestin GPR151 cells, luminescence; activation, % at 11.2 µM; 650,000 tested, 1% active; in the data active = activation above about 4.9%
Target sequence (Q8TDV0 whole entry, looked up): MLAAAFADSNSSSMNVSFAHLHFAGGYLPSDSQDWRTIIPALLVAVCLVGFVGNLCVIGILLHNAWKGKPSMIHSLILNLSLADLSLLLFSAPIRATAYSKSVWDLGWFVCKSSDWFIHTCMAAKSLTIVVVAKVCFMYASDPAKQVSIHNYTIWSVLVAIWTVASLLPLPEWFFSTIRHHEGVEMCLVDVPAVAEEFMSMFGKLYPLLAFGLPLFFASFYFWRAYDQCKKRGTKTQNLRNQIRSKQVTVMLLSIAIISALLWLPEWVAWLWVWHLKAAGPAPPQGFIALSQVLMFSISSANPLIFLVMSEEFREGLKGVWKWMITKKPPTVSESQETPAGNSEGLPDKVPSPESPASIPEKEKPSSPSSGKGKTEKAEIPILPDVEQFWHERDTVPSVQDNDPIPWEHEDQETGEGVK
MITF primary: inhibitors of human MITF; inhibition, % at 2.6 µM; 650,000 tested, 0.91% active; AlphaScreen MITF homodimerization, bead proximity signal; AID 1259374; in the data active = inhibition above about 50%
FBW7 activator: human FBW7 E3 ligase activation, primary screen | Q969H0 | AlphaScreen FBW7–phospho-cyclin E peptide binding, activator screen | normalized activity (activation), % at 26.1 µM | 650,000 tested, 0.13% active | AID 1259310; in the data active = normalized activity above about 1.9%;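 also: purified mutant Fbw7 with reduced substrate affinity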
TEAD-YAP block: TEAD-YAP interaction inhibition. HEK-TIYL cells, TEAD-Gal4/YAP UAS-luciferase luminescence. inhibition, % at 9.12 µM. 640,000 tested, 1.4% active; in the data active = inhibition above about 32%
GPR151 confirm: confirmation of human GPR151 activators. activation, % at 11.2 µM. AID 1508609. shares compounds with GPR151 activ. GPR151 PathHunter beta-arrestin cells, luminescence, 90 min; % of EA-reagent control over plate median. 6,700 tested, under 10 active;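 active = mean percent activation across replicates above the confirmation screen cutoff of 4.91%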
GPR119 ag: counter-screen for GPR151 activators: effect on human GPR119. shares compounds with GPR151 activ. GPR119 PathHunter beta-arrestin cells, luminescence, 90 min; 0 = compound-well median, 100 = enzyme-acceptor control. activation, % at 11.2 µM. 6,700 tested, 0.3% active. AID 1508611;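 active = mean percent activation in the counterscreen above 29.09%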;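 also: counterscreen on off-target GPR119 to flag nonselective hits from the GPR151 activator screen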
Each line names hits and unclear results; the compound was inactive in the other large screens (follow-up assays come after a bar, where shown). Only some compounds are listed: those with a hit (about 3.5% of all), similar ones and a draw of the others.

Nc1ccc(-c2nnn(CC(=O)Nc3ccc(C4CCCCC4)cc3)n2)cc1	GPR151 activ 8.1 | GPR151 confirm inactive | GPR119 ag inactive
COc1cc(Nc2cc(Nc3ccccn3)ncn2)cc(OC)c1OC	none
Cc1cc2nn(-c3ccccc3)nc2cc1NC(=O)C(C)C	none
COc1ccc(-c2cccc(C(=O)NCc3nc4ccccc4[nH]3)c2)cc1	none
CSc1ccc(CN(CCO)Cc2ccccc2)cc1	none
COc1ccc(/C=C/C(=O)Nc2ccc(S(=O)(=O)N3CCCC3)cc2)cc1	none
c1cc(Nc2ccc3c(c2)OCO3)nc(Nc2ccc(N3CCOCC3)cc2)n1	GPR151 activ 5.1, TEAD-YAP block 71 | GPR151 confirm inactive | GPR119 ag inactive
Cc1ccc(-c2nc(C3CCCN3C(=O)CCCC(=O)O)n3ccccc23)cc1 (stereo not drawn)	GPR151 activ 5.5 | GPR151 confirm inactive | GPR119 ag inactive
Cc1ccc(Nc2nc(N3CCCC3)nc(N3CCCC3)n2)cc1	none
CCN1C(=O)Cc2ccccc21	GPR151 activ 6.7 | GPR151 confirm inactive | GPR119 ag inactive
CN(C)c1ccc(C2Nc3ccccc3C(=O)N2NC(=O)c2ccc([N+](=O)[O-])cc2)cc1 (stereo not drawn)	none
COCCn1nnnc1C(c1cc2cccc(C)c2[nH]c1=O)N1CCCCC1 (stereo not drawn)	GPR151 activ 5.2 | GPR151 confirm inactive | GPR119 ag inactive
N#CCSc1nc2ccccc2c(=O)n1Cc1ccc2c(c1)OCO2	GPR151 activ 5.1 | GPR151 confirm inactive | GPR119 ag inactive
COc1cccc(CCNC(=O)c2cc(COc3ccc4ncccc4c3)on2)c1	GPR151 activ 5.9 | GPR151 confirm inactive | GPR119 ag inactive
O=C(N/N=C/c1ccc2c(c1)OCCO2)c1ccc(O)c(Br)c1	none
COc1cc(=O)n2c(c1C(=O)N1CCCC1)CCN(Cc1cc(C)c(C)cc1C)CC2	GPR151 activ 5.2 | GPR151 confirm inactive | GPR119 ag inactive
Cc1ccc(SCC(=O)Nc2cccc3ncccc23)cc1	GPR151 activ 6.0 | GPR151 confirm inactive | GPR119 ag inactive
CCN(Cc1ccco1)C(=O)Cn1nc2n(CC)c3ccccc3n2c1=O	none
CCOC(=O)C(=O)NCC1CCCN1S(=O)(=O)c1cccs1 (stereo not drawn)	none
CCc1ccccc1N(CC(=O)NC1CC2CCC1C2)S(C)(=O)=O (stereo not drawn)	GPR151 activ 5.6 | GPR151 confirm inactive | GPR119 ag inactive
COc1ccccc1/C=C/C(=O)OCC(=O)NC(=O)NC12CC3CC(CC(C3)C1)C2	GPR151 activ 5.5 | GPR151 confirm inactive | GPR119 ag inactive
COc1ccc(/C(O)=C2/C(=O)C(=O)N(CCCO)C2c2cccc(Cl)c2)cc1F (stereo not drawn)	GPR151 activ 6.8 | GPR151 confirm inactive | GPR119 ag inactive
CCOc1cc(/C=N/NC(=O)CC2(C)OCCO2)ccc1OCc1ccc([N+](=O)[O-])cc1	none
CC(C)CCOc1cccc(C(=O)Nc2cccc(NC(=O)c3ccccc3)c2)c1	none
O=C(CCNc1c(N2CCCC2)c(=O)c1=O)NCc1ccccc1Cl	none
O=C(NN=C1CCC(c2ccccc2)CC1)c1ccc(F)cc1 (stereo not drawn)	none
O=C(Nc1ccc2c(c1)OCO2)c1ccnc(N2CCC(N3CCOCC3)CC2)c1	GPR151 activ 5.7 | GPR151 confirm inactive | GPR119 ag inactive
Cc1nn(C)c(C)c1-c1ncc(C(=O)Nc2ccccc2)s1	GPR151 activ 5.7 | GPR151 confirm inactive | GPR119 ag inactive
CCOC(=O)c1sc(NC(=O)CN2CCC(O)(c3ccccn3)CC2)nc1C	none
CC1(C)CC(=O)C2=C(C1)Nc1ccccc1NC2c1ccc2c(c1)OCO2 (stereo not drawn)	none
Cc1ccc(S(=O)(=O)N2CCN(c3ccc(-c4ccco4)nn3)CC2)s1	none
COc1ccc(-c2nc(SCC(=O)c3ccc(F)cc3)n[nH]2)cc1	none
Cc1c(S(=O)(=O)N2CCN(c3ccccc3)CC2)c(=O)n(C)c(=O)n1C	GPR151 activ 8.2 | GPR151 confirm inactive | GPR119 ag inactive
CCc1cc2c(cc3c(=O)n(CC(=O)NCc4ccccc4Br)ncn32)s1	GPR151 activ 6.4 | GPR151 confirm inactive | GPR119 ag inactive
CCOc1ccc(/C=C2\NC(=S)N(C)C2=O)cc1OC	none
COc1ccc(Nc2nc(N)nc(CN3C(=O)c4ccccc4C3=O)n2)cc1	GPR151 activ 6.9 | GPR151 confirm inactive | GPR119 ag inactive
CCSC1=C(C#N)C(c2ccc(O)cc2)CC(=O)N1 (stereo not drawn)	GPR151 activ 6.2 | GPR151 confirm inactive | GPR119 ag inactive
CSc1nnc(-c2ccco2)n1-c1ccccc1	GPR151 activ 5.1 | GPR151 confirm inactive | GPR119 ag inactive
CSc1nc2ccc(NC(=O)Cn3cnc4ccccc4c3=O)cc2s1	GPR151 activ 5.9 | GPR151 confirm inactive | GPR119 ag inactive
CCOc1ccc(-n2c(SCC(=O)Nc3cc(C)on3)nc3c(c2=O)SCC3)cc1	GPR151 activ 5.1 | GPR151 confirm inactive | GPR119 ag inactive
Cn1c(=O)[nH]c(=O)c2c1nc(NCc1ccccc1)n2Cc1ccc(Cl)cc1	GPR151 activ 6.7 | GPR151 confirm inactive | GPR119 ag inactive
COc1ccc(Br)cc1C(=O)N/N=C/c1cccc(OC)c1O	none
O=C(COc1ccc(Cl)cc1Cl)NC1CC2CCC1C2 (stereo not drawn)	GPR151 activ 5.3 | GPR151 confirm inactive | GPR119 ag inactive
CCC(C)NS(=O)(=O)c1ccc(Br)cc1 (stereo not drawn)	none
COc1ccc2c(c1)C[C@@H](c1nc3ccc(-c4cn[nH]c4)cc3c(=O)[nH]1)NC2	none
NS(=O)(=O)c1ccc(CCNC(=O)C(=O)Nc2ccccc2F)cc1	GPR151 activ 7.1 | GPR151 confirm inactive | GPR119 ag inactive
CC(C)CC(NC(=O)c1ccccc1)C(=O)OCc1ccccc1 (stereo not drawn)	GPR151 activ 5.6 | GPR151 confirm inactive | GPR119 ag inactive
COc1ccc(/C(C)=N\NC(=O)COc2ccc(C)cc2[N+](=O)[O-])cc1OC	GPR151 activ 7.4 | GPR151 confirm inactive | GPR119 ag inactive
CN1CCN(c2ccc(-c3cc(C(=O)NCCCN4CCCC4=O)ccn3)cc2)CC1	none
CC(C)OC(=O)C1C2C=CC3(CN(Cc4ccccc4)C(=O)C13)O2 (stereo not drawn)	GPR151 activ 5.5 | GPR151 confirm inactive | GPR119 ag inactive
